For one compound, Potency, activation and outcome results are on record in PubChem BioAssay (NCATS).

Assay [1] is described as follows: Validation screen for small molecules that induce genotoxicity in human embryonic kidney (HEK293T) cells expressing luciferase-tagged ELG1 (AID 493106). Note: 0% is about no effect. In outline:
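qHTS format; 2,000 HEK293T ELG1-luc cells/well; 23 nL compound via pin tool; 16 hr, 37 °C/5% CO2; ONE-Glo, 30 min RT; luminescence read.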

Assay [2] deals with Thyrotropin-releasing hormone receptor (Homo sapiens) (UniProt P34981). Kind of assay: qHTS for Small Molecule Agonists and Allosteric Enhancers of Human TRH Receptor: Validation Screen for Agonists (AID 493127;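 active = calcium activation more than 3 SD above the typical response in the agonist read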;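 note: intracellular calcium rise by fluo-8 fluorescence before TRH EC20 addition; 0% is about no effect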). To be noted: TRH receptor agonist cell assay; at 2 µM; hits give high values. In outline: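 Read-out: intracellular calcium release measured kinetically by FDSS (fluo-8, ex 480/em 530 nm), 1 reading/s after a 10-cycle baseline. TRHR cells, 2000/well, cultured 18 h at 33.5C, dye-loaded at room temp. Compound-evoked positive calcium signal flags agonists.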
A general note: In qHTS, concentration-response curves come from the screen itself.

Assay [3] can be described thus: qHTS for Inhibitors of Cell Surface uPA Generation: Validation Assay (AID 493164).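 Note: RAW 264.7 macrophage cells exposed to compound for 18 h; 0% is about no effect.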 In outline: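 Compounds are titrated over seven points (2.45 nM–38.3 uM final) onto pre-plated RAW 264.7 cells and incubated for 18 h. Retained intracellular ATP, measured with ATP-Lite, indicates blocked lethal factor entry.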
Assay [4] can be described thus: Validation screen for small molecules that induce DNA re-replication in SW480 colon adenocarcinoma cells (AID 504364). Note: 0% is about no effect. In a few lines:
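Read-out: total Hoechst intensity of nuclei by fluorescence scanning imager; hits raise the fraction of nuclei with elevated DNA content. Cells received compound for 48 hr at 37 C before a 40 min stain.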

Assay [5] deals with Peptidyl-prolyl cis-trans isomerase NIMA-interacting 1 (Homo sapiens) (UniProt Q13526). Kind of assay: qHTS Validation Assay to Find Inhibitors of Pin1 (AID 504536; active = well fitted inhibition curve with a large enough effect in the polarisation, with a control signal flat, not every such curve was filed as active; the % refers to the polarisation; note: potency is the fitted concentration of half-maximal effect). In a few lines: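 Fluorescence polarization competition: compounds (titration) displace HiFluor-488-labeled Pin1-1b peptide from Pin1 (0.3 uM final) in pH 7.5 HEPES buffer with DTT, 10 min at room temperature; %Activity normalized to no-enzyme wells, curves fitted.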

The target in assay [6] is Phosphoglycerate kinase, glycosomal (Trypanosoma brucei brucei) (UniProt P07378). Kind of assay: qHTS Validation Assay to Find Inhibitors of Phosphoglycerate Kinase (AID 504547). Note: potency is the fitted concentration of half-maximal effect. In outline: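 In TEA buffer (100mM, pH 7.6) containing 5mM MgCl2 and 0.01% Tween-20, the GAPDH-coupled PGK reaction proceeded for 60 minutes at room temperature before a single luminescence reading using Kinase-Glo Plus.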

In assay [7] the target is Ubiquitin carboxyl-terminal hydrolase 1 (Homo sapiens) (UniProt O94782). Kind of assay: Inhibitors of USP1/UAF1: Pilot qHTS (AID 504865). Note: potency is the fitted concentration of half-maximal effect; nearly all actives have a fitted effect of over 35% in size. In a few lines: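 Deubiquitinase activity followed as kinetic rhodamine fluorescence release from 150 nM Ub-Rho. 1 nM USP1/UAF1 with compound, after 15 min room-temperature preincubation, in HEPES pH 7.8 buffer containing TCEP, EDTA, BSA and Tween-20.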

The target of assay [8] is Voltage-gated inwardly rectifying potassium channel KCNH2 (Homo sapiens) (UniProt Q12809). Nature of the assay: qHTS Assay for Small Molecule Inhibitors of the Human hERG Channel Activity (AID 588834).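 Note: top concentration of the series differs between compounds; % is set by controls: 0 for no effect and ±100 for the full control effect; lower thallium flux fluorescence means stronger hERG block; nearly all actives have a fitted effect of over 50% in size.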 In outline: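 hERG block measured as reduced thallium-dye (FluxOR) fluorescence after stimulation buffer addition, read over 2 min. Cells were hERG-BacMam-transduced U2OS exposed to compound ~10 min […]; concentration-response fitted with Hill equation for AC50.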

Assay [9] deals with Glucagon-like peptide 1 receptor (Homo sapiens) (UniProt P43220). Kind of assay: qHTS of GLP-1 Receptor Agonists: LOPAC Validation (AID 624148).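 Note: 0% is about no effect; higher luminescence signal means agonism.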 In a few lines:
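HEK293 cells stably co-expressing a cAMP-responsive luciferase reporter and a hypersensitive GLP-1R were plated 12 h at 37 °C and exposed to compounds for 4-6 hr at 37 °C, 5% CO2. Luminescence was read 12 min after adding detection reagent.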

The nature of assay [10]: qHTS of Nrf2 Activators: LOPAC Validation (AID 624149). Note: 0% is about no effect. In a few lines:
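AREc32_Fluc cells, 1000/well, OPTI-MEM + 5% FBS, o/n 37 deg C 5% CO2; compound pin-transfer, 24 hr 37 deg C; Steady-Glo 30 min RT, luminescence read.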

Assay [11] is described as follows: HTS Assay for Allosteric Antagonists of the Human D2 Dopamine Receptor: Hit Validation in HTRF (AID 624455). Note: % is set by controls: 0 for no effect and ±100 for the full control effect. In outline:
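HTRF read-out; cells stably expressing D1 receptor; hits scored for inhibition of D1-mediated response. Primary screen: calcium flux, force-coupled inducible Hek293 Trex D2 line, antagonism vs EC80 dopamine.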
Background: Time-resolved FRET reads energy transfer from a long-lived donor to a nearby acceptor.

Assay [12] deals with Arylsulfatase A (Homo sapiens) (UniProt P15289). Nature of the assay: qHTS screen for enhancers of Arylsulfatase A (ASA1): LOPAC Validation Assay (AID 720538). Note: potency is the fitted concentration of half-maximal effect. In a few lines: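 Enhancer assay in patient-derived MLD fibroblasts carrying ASA-I179S: 48 h compound exposure at 37 C, then 14 h room-temperature pNCS turnover (0.5 mM final) in lysis buffer. Read by fluorescence at 525/598 nm after NaOH stop.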

A short description of assay [13]: qHTS for Activators of Parkin Expression: LOPAC Validation Assay (NLuc Reporter) (AID 720572;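 note: 0% = DMSO and 100% = positive control compound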). In outline: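 Cells harboring the Parkin-promoter coincidence reporter were treated for 24 h at seven concentrations. NLuc output was measured sequentially after the FLuc channel and scaled between DMSO and positive control values.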
Assay [14] is described as follows: qHTS for Activators of Parkin Expression: LOPAC Validation Assay (FLuc Reporter) (AID 720573;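 note: 0% = DMSO and 100% = positive control compounds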). In outline: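 FLuc signal from Parkin-promoter coincidence reporter neuronal cells, normalized to DMSO and positive control (100%). Cells (1,500/well) pre-incubated 24 h, then exposed to LOPAC compounds in 7-point dose response for 24 h at 37 C, 5% CO2.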
Assay [15] has as its target Hexokinase-4 (Homo sapiens) + Glucokinase regulatory protein (Homo sapiens) (UniProt P35557+Q14397). Kind of assay: qHTS assay for inhibitors of recombinant human GCK-GKRP interaction: ADP-Glo assay (AID 743206).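 Note: plate controls were DMSO plus enzyme for no effect and no enzyme for full effect.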 In a few lines: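 Pin-transferred compounds meet a 15 nM GST-GCK/15 nM FLAG-GKRP/2 uM S6P mix (dispense concentrations). ATP is then added to 0.4 mM final with 5 mM glucose, and the reaction runs 60 min at room temperature. ADP is quantified luminescently.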

Assay [16] in a line: Natriuretic polypeptide receptor (hNpr1) antagonism - Pilot counterscreen GloSensor control cell line (AID 1347045; calls by dose curve; note: potency is the fitted concentration of half-maximal effect). In outline:
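HEK293 cGMP-sensor cells; 2% GloSensor reagent 2 h RT; LOPAC compounds in 1:5 titrations 30-50 min; 50 uM SNP 20 min; luminescence pre-read and post-read.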

The nature of assay [17]: NS1 protein of Zika virus - qHTS assay to identify small molecule inhibitors in human HEK 293 cells (AID 1347053).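 Note: series mostly up to about 46 µM; plate controls were infected untreated cells for no effect and uninfected cells for full effect; nearly all actives have a fitted effect of over 55% in size.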 In a few lines: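 Compound-treated (1 h pre-infection) HEK 293 cells infected with ZIKV MR766, MOI = 0.5; after 24 h at 37 C, NS1 read by TR-FRET; data normalized to uninfected and infected controls.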
The target in assay [18] is T1, Tyrosine-protein phosphatase non-receptor type substrate 1 (Homo sapiens) + Leukocyte surface antigen CD47 (Homo sapiens) (UniProt P78324+Q08722). Kind of assay: CD47-SIRPalpha protein protein interaction - LANCE assay qHTS validation (AID 1347057; active = well fitted curve in the direction sought with a large enough effect in the signal ratio, with a control signal flat, not every such curve was filed as active; the % refers to the signal ratio; note: series mostly up to about 38 µM; 0% is about no effect). In a few lines:
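Inhibition of soluble CD47/SIRPalpha ectodomain association by titrated compounds, measured as 665/615 nm time-resolved FRET ratio after sequential 30 min room-temperature incubations.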

Assay [19] has as its target T1, Tyrosine-protein phosphatase non-receptor type substrate 1 (Homo sapiens) + Leukocyte surface antigen CD47 (Homo sapiens). Kind of assay: CD47-SIRPalpha protein protein interaction - Alpha assay qHTS validation (AID 1347059).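 Note: bead proximity luminescence from CD47 binding SIRPalpha after compound preincubation with SIRPalpha; potency is the fitted concentration of half-maximal effect.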 In outline:
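In PBS (pH 7.4) with 0.05% IGEPAL CA-630, compound is preincubated with biotin-Avi-SIRPalpha ectodomain before His-CD47 ectodomain and affinity beads are added. Light-protected room-temperature incubations; AlphaScreen readout.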

The target of assay [20] is Parathyroid hormone/parathyroid hormone-related peptide receptor (Homo sapiens) (UniProt Q03431). Nature of the assay: qHTS for PTHR1 Agonists: Optimization Screen against the NCGC LOPAC library (AID 1347079).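 Note: GloSensor cAMP luminescence in HEK-293 GP2 cells expressing human PTHR1 with IBMX; 0% is about no effect.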 In outline:
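Signal increase flags agonism. GP2 cells, derived from HEK-293, express human PTHR1 and a GloSensor cAMP construct.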

A number with no mark means an inactive call. Results filed as inconclusive are left out. The source made the active and inactive calls. Unless noted, calls come from the whole dose curve; as a rule, active = well fitted curve in the direction sought with a large enough effect; inconclusive = small, poorly fitted or top-dose-only effect, or another doubt; inactive = no such curve, though single readings can be large; an effect the other way counts as inactive or inconclusive.

T1 sequence (P78324 whole entry, looked up, the tested form may be a part): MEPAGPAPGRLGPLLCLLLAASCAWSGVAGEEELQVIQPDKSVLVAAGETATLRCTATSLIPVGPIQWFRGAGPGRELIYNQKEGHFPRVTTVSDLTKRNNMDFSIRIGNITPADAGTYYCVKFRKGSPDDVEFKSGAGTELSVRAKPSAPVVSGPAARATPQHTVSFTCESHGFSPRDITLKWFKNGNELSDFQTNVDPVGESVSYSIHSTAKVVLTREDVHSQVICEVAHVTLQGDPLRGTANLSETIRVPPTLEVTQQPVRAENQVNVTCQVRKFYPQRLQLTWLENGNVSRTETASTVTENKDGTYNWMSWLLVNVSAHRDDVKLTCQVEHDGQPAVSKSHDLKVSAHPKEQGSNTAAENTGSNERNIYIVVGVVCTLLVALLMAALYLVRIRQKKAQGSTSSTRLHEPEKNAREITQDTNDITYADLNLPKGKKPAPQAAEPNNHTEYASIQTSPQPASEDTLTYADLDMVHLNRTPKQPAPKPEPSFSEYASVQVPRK
T1 sequence (Q08722 whole entry, looked up, the tested form may be a part): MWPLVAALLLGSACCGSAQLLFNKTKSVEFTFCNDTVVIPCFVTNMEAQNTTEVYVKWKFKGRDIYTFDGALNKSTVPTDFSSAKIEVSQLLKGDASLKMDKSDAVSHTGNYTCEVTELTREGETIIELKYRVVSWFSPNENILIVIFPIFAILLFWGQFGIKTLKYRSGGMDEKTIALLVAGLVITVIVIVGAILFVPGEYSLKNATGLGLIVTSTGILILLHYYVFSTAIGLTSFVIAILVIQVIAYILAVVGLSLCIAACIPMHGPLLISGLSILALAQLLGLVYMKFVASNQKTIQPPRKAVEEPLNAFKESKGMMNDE
Sequence of Parathyroid hormone/parathyroid hormone-related peptide receptor (Homo sapiens) (Q03431 whole entry, looked up): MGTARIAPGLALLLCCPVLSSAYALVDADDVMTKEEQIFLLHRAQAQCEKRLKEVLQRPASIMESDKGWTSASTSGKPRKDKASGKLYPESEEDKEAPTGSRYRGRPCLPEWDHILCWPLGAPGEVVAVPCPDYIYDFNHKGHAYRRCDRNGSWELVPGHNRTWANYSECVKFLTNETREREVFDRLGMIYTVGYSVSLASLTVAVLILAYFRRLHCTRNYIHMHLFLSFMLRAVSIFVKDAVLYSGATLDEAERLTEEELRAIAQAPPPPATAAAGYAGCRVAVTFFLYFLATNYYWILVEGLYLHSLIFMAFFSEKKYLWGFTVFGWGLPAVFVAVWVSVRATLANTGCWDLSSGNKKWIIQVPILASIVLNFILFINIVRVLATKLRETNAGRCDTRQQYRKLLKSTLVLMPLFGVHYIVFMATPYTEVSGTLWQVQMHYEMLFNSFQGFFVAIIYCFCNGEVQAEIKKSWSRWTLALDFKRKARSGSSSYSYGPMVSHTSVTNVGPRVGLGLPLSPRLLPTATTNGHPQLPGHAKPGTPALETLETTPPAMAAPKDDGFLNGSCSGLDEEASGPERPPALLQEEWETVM
Sequence of Arylsulfatase A (Homo sapiens) (P15289 whole entry, looked up): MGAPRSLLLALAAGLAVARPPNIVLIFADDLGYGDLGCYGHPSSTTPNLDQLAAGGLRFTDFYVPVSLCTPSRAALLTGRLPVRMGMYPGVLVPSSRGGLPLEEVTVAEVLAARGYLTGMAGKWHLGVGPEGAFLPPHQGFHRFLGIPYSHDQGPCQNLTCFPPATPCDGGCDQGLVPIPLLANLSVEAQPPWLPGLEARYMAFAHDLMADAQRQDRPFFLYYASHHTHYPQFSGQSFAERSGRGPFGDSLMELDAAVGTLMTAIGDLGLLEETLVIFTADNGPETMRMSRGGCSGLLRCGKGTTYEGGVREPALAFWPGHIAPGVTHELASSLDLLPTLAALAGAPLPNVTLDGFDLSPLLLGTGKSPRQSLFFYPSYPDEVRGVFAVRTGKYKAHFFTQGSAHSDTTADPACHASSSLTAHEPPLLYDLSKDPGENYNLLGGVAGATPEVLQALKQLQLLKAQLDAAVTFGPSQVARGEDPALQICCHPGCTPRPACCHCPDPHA
Sequence of Glucagon-like peptide 1 receptor (Homo sapiens) (P43220 whole entry, looked up): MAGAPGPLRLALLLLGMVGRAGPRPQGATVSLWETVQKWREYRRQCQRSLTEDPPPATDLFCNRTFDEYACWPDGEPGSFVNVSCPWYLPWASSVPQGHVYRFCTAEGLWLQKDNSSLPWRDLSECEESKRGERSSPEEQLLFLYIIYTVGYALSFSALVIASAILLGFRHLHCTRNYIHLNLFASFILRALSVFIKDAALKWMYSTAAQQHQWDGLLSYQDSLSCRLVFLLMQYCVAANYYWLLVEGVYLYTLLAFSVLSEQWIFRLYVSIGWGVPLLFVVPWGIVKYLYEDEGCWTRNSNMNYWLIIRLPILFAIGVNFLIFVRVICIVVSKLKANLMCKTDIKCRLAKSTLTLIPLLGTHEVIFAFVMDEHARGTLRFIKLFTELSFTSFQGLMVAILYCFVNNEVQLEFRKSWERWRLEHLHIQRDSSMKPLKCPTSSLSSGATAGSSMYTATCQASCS
Sequence of Phosphoglycerate kinase, glycosomal (Trypanosoma brucei brucei) (P07378 whole entry, looked up): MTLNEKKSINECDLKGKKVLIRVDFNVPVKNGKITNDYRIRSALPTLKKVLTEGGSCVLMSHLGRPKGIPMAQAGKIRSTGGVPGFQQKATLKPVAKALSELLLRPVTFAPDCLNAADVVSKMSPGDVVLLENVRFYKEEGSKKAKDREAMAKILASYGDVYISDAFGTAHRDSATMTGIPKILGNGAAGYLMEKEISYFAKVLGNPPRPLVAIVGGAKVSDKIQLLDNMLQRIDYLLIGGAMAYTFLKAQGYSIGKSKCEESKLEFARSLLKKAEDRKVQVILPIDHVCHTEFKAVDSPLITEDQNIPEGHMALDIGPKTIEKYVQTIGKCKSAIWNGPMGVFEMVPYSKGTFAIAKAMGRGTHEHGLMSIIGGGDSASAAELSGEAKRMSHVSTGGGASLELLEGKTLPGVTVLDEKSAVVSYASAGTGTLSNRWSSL
Sequence of Thyrotropin-releasing hormone receptor (Homo sapiens) (P34981 whole entry, looked up): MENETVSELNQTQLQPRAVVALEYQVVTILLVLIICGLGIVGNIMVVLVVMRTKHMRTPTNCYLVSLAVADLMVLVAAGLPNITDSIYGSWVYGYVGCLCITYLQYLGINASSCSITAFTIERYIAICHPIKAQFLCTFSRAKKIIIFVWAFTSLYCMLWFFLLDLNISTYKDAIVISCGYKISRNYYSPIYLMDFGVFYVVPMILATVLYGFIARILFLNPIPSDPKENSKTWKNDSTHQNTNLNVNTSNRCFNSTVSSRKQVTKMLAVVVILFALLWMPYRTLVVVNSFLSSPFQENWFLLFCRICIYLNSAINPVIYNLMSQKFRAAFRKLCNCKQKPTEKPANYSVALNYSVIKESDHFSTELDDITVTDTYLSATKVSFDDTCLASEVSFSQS
Sequence of Voltage-gated inwardly rectifying potassium channel KCNH2 (Homo sapiens) (Q12809 whole entry, looked up): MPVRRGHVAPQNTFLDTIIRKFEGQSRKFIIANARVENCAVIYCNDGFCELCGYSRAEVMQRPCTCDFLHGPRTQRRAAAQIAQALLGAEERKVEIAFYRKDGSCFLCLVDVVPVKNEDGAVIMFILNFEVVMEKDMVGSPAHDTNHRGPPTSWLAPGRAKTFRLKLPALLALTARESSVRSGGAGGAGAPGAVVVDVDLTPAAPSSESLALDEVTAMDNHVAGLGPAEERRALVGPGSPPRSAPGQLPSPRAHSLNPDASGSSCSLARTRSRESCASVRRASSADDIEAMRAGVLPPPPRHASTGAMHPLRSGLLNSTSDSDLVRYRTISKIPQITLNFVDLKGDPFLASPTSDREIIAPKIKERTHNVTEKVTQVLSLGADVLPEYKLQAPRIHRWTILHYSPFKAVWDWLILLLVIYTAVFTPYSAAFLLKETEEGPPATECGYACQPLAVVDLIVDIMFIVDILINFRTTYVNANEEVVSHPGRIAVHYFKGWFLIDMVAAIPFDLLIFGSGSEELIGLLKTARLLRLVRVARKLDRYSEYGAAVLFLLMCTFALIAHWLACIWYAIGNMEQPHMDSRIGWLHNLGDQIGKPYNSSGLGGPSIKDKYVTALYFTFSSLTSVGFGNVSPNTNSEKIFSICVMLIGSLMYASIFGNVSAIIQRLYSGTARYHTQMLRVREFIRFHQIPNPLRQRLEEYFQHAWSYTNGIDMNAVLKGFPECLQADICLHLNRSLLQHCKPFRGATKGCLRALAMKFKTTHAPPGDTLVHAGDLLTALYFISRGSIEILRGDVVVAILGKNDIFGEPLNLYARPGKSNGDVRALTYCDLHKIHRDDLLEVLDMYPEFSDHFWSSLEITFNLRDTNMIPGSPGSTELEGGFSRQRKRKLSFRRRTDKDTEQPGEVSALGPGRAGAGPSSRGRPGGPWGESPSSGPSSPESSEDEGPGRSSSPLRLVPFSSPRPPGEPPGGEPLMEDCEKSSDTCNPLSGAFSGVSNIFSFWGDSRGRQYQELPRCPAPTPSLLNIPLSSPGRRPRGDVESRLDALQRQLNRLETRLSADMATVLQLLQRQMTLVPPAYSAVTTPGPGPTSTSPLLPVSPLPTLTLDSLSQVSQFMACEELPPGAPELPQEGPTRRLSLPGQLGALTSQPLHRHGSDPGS
Sequence of Peptidyl-prolyl cis-trans isomerase NIMA-interacting 1 (Homo sapiens) (Q13526 whole entry, looked up): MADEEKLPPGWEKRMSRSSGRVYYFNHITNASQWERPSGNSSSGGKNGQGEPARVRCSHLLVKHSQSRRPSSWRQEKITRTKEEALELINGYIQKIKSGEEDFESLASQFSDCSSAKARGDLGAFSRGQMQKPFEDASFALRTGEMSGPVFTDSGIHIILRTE

For `Nc1c(S(=O)(=O)O)cc(Nc2ccc(Nc3nc(Cl)nc(Nc4ccc(S(=O)(=O)O)cc4)n3)c(S(=O)(=O)O)c2)c2c1C(=O)c1ccccc1C2=O`, the Potency result in [1], in assay [8] and in assay [14] was “inactive” throughout. Also, the activation in [2] is 1.5%. Moreover, the call in assay [3], in [4], in [9], in [10], in assay [11] and in assay [13] was inactive. In addition, the result in [15], in assay [17], in [18] and in assay [20] was inactive. Besides, the Potency was 2.39 µM (active) in assay [5]; 5.36 µM (active) in assay [6]; 6.31 µM (active) in [7]; 26.9 µM (active) in [12]; 9.27 µM (active) in assay [16]; 11.7 µM (active) in assay [19].
